This note sets out measurements from PubChem BioAssay AID1961 (Sanford-Burnham Center for Chemical Genomics, 2009).

Assay [1] can be described thus: GPR55 agonists via beta-arrestin recruitment, primary screen, imaging, U2OS cells, beta-arrestin-GFP redistribution (AID 1961).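 Also: U2OS osteosarcoma cells stably expressing GPR55 and beta-arrestin-GFP.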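 As to activation: plate controls were DMSO negative control for no effect and LPI positive control for full effect.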 The conditions noted are these: measured here: cytotoxicity, cells analyzed, at 10 µM. For orientation: Activated receptors often draw arrestin, which recruitment assays turn into a signal.
In assay [2] the target is G-protein coupled receptor 55 (Homo sapiens) (UniProt Q9Y2T6). The assay is described as above. The conditions noted are these: at 10 µM, stronger effect = higher value.

Structures are written as SMILES. Hit rate of the full screen: of about 290,000 compounds, about 140 (0.048%) were called active. The sample holds actives, similar compounds and a random draw of the others, so the mix is not that of the screen.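 The calls were made as follows: active = activation above 40% with more than 50 cells counted in the well; inconclusive = wells holding fewer than 50 cells, flagged as toxic or sparse; inactive = the rest.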

G-protein coupled receptor 55 (Homo sapiens), sequence (Q9Y2T6 whole entry, looked up): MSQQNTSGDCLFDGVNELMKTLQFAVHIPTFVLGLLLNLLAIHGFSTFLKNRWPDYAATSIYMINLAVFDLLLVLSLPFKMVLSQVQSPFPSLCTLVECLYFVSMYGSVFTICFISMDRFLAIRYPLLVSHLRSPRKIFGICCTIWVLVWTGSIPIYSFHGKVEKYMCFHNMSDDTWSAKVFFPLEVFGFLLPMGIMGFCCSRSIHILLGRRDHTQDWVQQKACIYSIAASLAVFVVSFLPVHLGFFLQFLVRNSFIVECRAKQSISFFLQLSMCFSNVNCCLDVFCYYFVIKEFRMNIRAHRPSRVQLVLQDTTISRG

In the case of `c1ccc(-c2noc(CN3CCOCC3)n2)cc1`, in assay [1], the cell count stood at 407 cells. Also, the activation in assay [2] was 0.2% (inactive).
For `COc1ccc(CNC(=O)CN(C(=O)c2csnn2)c2ccccc2F)cc1`, in assay [1], the cell count is 338 cells. The activation in assay [2] was -0.1% (inactive).
The matching figures for `COc1ccc(-c2cc(C(F)(F)F)nc(SCC(=O)Nc3ccc4c(c3)OCO4)n2)cc1`: 399 cells and -0.2% (inactive).
On to `COc1ccc(Nc2nc(Cl)c(C=O)s2)cc1`, for which the cell count in assay [1] came out at 273 cells. In addition, in assay [2], the activation was 0.2% (inactive).
`O=C(Cn1nc(-c2ccco2)ccc1=O)Nc1cc(C(F)(F)F)ccc1Cl` had a cell count in assay [1] of 369 cells. Moreover, in assay [2], the activation is -0.1% (inactive).
Take `CC(C)N1CCC(NC(=O)Nc2ccc3c(c2)OCO3)CC1`: the cell count in assay [1] came out at 361 cells. Besides, the activation in assay [2] was 0.1% (inactive).
The matching figures for `O=C(COC(=O)/C=C/c1cccc(Cl)c1)NCCc1ccc(Cl)cc1Cl`: 315 cells and 0% (inactive).
For `Cc1cccc2cc3c(N)c(C(=O)N4CCCc5ccccc54)sc3nc12`, the cell count in assay [1] was 244 cells. Moreover, the activation in assay [2] is 0.1% (inactive).
In turn, `COc1cc(C2CC(c3ccccc3)=NN2c2ccccc2)ccc1OCC(=O)O` (stereo unspecified) returned a cell count in assay [1] of 329 cells. Also, in assay [2], the activation is 0.9% (inactive).
The matching figures for `COc1cc2c3nnc(-c4ccccc4)c-3cn(Cc3ccc(F)cc3)c2cc1OC`: 393 cells and 1.3% (inactive).
Take `CCc1nnc2n1N=C(c1ccc(Cl)cc1Cl)CS2`: the cell count in assay [1] came to 325 cells. For the same molecule, the activation in assay [2] is -0.1% (inactive).
The like results for `CC(C)OCCCNC(=O)Cc1ccc(F)cc1` were, in that order, 376 cells and -0.2% (inactive).
The matching figures for `CCN1CCCC1CNCc1cc(OC)c(OC)c(OC)c1` (stereo unspecified): 313 cells and -0.1% (inactive).
On to `C(=C\c1ccco1)/C1=NN(c2ccccc2)C(c2ccco2)C1` (stereo unspecified), for which the cell count in assay [1] was determined as 324 cells. The activation in assay [2] was 27.4% (inactive).
In assay [1], `COC(=O)c1cc(OC)c(OC)cc1NC(=O)CC1CCCCC1` showed a cell count of 320 cells. Also, the activation in assay [2] is -0.2% (inactive).
`CCCc1cc(=O)n2[nH]c(C)c(-c3ccc(OC)cc3)c2n1` gave a cell count in assay [1] of 417 cells. Moreover, the activation in assay [2] is -0.1% (inactive).
In assay [1], `Cn1c(=O)c(C(=O)COC(=O)c2cc(-c3ccco3)nc3ccccc23)c(N)n(CC2CC2)c1=O` gave a cell count of 375 cells. Further, the activation in assay [2] was 59.6% (active).
The like results for `CC1(C)CC(NC(=O)c2c(N)no[n+]2[O-])CC(C)(C)N1` were, in that order, 241 cells and -0.3% (inactive).
The like results for `CCOC(=O)CS(=O)(=O)c1nc(-c2ccc(F)cc2)cc(C(F)(F)F)n1` were, in that order, 353 cells and 16.3% (inactive).
For `Cc1ccc2oc(=O)cc(CN3CCN(Cc4ccccc4)CC3)c2c1`, the cell count in assay [1] is 335 cells. In assay [2], the activation is 0% (inactive).
The matching figures for `CCOC(=O)c1c(CN2CCN(CCO)CC2)n(-c2ccccc2)c2cc(Br)c(O)cc12`: 355 cells and 0.3% (inactive).
The like results for `COc1ccccc1N1CCN(C2CCN(C(=O)COc3ccccc3)CC2)CC1` were, in that order, 401 cells and -0.1% (inactive).
With `COc1ccc(NC(=O)NC2CCCCCCC2)c(OC)c1`, the cell count in assay [1] came to 240 cells. Also, in assay [2], the activation is -0.1% (inactive).
For `COc1cc(/C=C/C(=O)Oc2coc(CSc3ncccn3)cc2=O)cc(OC)c1OC`, in assay [1], the cell count amounted to 281 cells. For the same molecule, the activation in assay [2] is -0.2% (inactive).
As to `CCCCN(CCCC)CC(O)COc1ccccc1Br` (stereo unspecified), the cell count in assay [1] was 385 cells. Also, in assay [2], the activation was -0.2% (inactive).
Turning to `CC(=O)N1CC=C2C(C#N)=C(N)C(C#N)(C#N)C(C)C2C1` (stereo unspecified), the cell count in assay [1] worked out at 315 cells. Further, the activation in assay [2] was -0.2% (inactive).
On to `Cc1ccc2c(C)c(C(=O)N3CCN(Cc4ccc5c(c4)OCO5)CC3)oc2c1C`, for which, in assay [1], the cell count came out at 372 cells. In assay [2], the activation was -0.1% (inactive).
The matching figures for `Cc1oc2c(C)c(O)ccc2c(=O)c1N1C(=O)c2ccccc2C1=O`: 286 cells and 0.2% (inactive).
Consider `c1ccc(-c2cn3nc(-c4ccccc4)c(-c4ccccc4)nc3n2)cc1`, for which the cell count in assay [1] was 374 cells. The activation in assay [2] is 0.6% (inactive).
The matching figures for `Cc1ccc(C(=O)N2CCN(c3ccccn3)CC2)cc1C`: 396 cells and -0.1% (inactive).
The matching figures for `c1ccc(-c2cnn3c(-c4ccccc4)c(-c4ccccc4)nc3n2)cc1`: 310 cells and 42.5% (active).
The matching figures for `CCOCCCNc1nc2c(C)cccn2c(=O)c1/C=C1\SC(=S)N(CC(C)C)C1=O`: 348 cells and 1% (inactive).
On to `O=c1oc2ccccc2c(NCc2ccc(Cl)cc2)c1[N+](=O)[O-]`, for which the cell count in assay [1] was determined as 384 cells. In addition, the activation in assay [2] is -0.3% (inactive).
`Cc1nnc(SC(C)C)n(N)c1=O` had a cell count in assay [1] of 256 cells. In addition, the activation in assay [2] was -1.1% (inactive).
The like results for `CCc1nn(CC(=O)NCCc2ccc(Cl)cc2)c(=O)c2cccn12` were, in that order, 343 cells and 0% (inactive).
The like results for `CC(C)Cn1c(N)c(C(=O)COC(=O)c2cc(-c3ccco3)nc3ccccc23)c(=O)n(C)c1=O` were, in that order, 285 cells and -0.1% (inactive).
The matching figures for `COc1ccccc1C(=O)NC(=S)/C=C1/N(C)c2ccccc2C1(C)C`: 278 cells and 91% (active).
`Cc1nnnn1/C(=C\c1ccccc1)C(=O)OCC(=O)NC(C)(C)C` displayed a cell count in assay [1] of 301 cells. For the same molecule, the activation in assay [2] was -0.3% (inactive).
The matching figures for `COc1ccccc1P(=O)(c1ccccc1)c1ccc([N+](=O)[O-])cc1` (stereo unspecified): 384 cells and 0.2% (inactive).
`O=C(OCc1cc(=O)n2c(n1)sc1ccccc12)c1ccc2c(=O)n3c(nc2c1)CCC3` had a cell count in assay [1] of 323 cells. In addition, in assay [2], the activation is -0.1% (inactive).
The matching figures for `COc1ccccc1NS(=O)(=O)c1cc([N+](=O)[O-])ccc1N/N=C/c1sc(N2CCOCC2)nc1-c1ccccc1`: 331 cells and 48.8% (active).
As for `CNC(=O)CSc1nnc(-c2cccs2)o1`, the cell count in assay [1] is 345 cells. In addition, the activation in assay [2] was 0.3% (inactive).
In turn, `COc1cccc(-n2c(SCC(=O)Nc3cc(C)on3)nc3ccccc3c2=O)c1` showed a cell count in assay [1] of 336 cells. In addition, in assay [2], the activation was 0.5% (inactive).
Consider `Cn1c(=O)c(C(=O)COC(=O)c2cc(-c3ccco3)nc3ccccc23)c(N)n(Cc2ccccc2)c1=O`, for which the cell count in assay [1] turned out to be 365 cells. Moreover, the activation in assay [2] was 8.3% (inactive).
Take `O=C(Nc1ccc2c(c1)C(=O)OC2)c1ccc(F)cc1F`: the cell count in assay [1] is 353 cells. In addition, the activation in assay [2] is -0.2% (inactive).
The molecule `O=C(N/N=C/c1ccccc1F)c1cccc(NC(=O)c2ccccc2Cl)c1` showed a cell count in assay [1] of 329 cells. For the same molecule, the activation in assay [2] is -0.2% (inactive).
The matching figures for `CCCCCCCCCCOC(=O)Cn1c(COc2ccccc2OC)[n+](C)c2ccccc21`: 361 cells and 32.1% (inactive).
In turn, `CSc1cccc(N/C(=N/S(=O)(=O)c2ccccc2)NN)c1` yielded a cell count in assay [1] of 310 cells. Moreover, the activation in assay [2] is 0.6% (inactive).
Consider `O=C(NCc1ccccc1F)C1CCCN(C(=O)NC2CCCCC2)C1` (stereo unspecified), for which, in assay [1], the cell count was determined as 299 cells. In addition, in assay [2], the activation was -0.1% (inactive).
The molecule `Nc1cc(-c2ccccc2)n2c(n1)nc1ccccc12` displayed a cell count in assay [1] of 331 cells. Moreover, in assay [2], the activation was 0.3% (inactive).
In the case of `Cc1ccc(C)c(CN2C(=O)c3ccccc3S(=O)(=O)c3ccc(C(=O)N4CCN(C)CC4)cc32)c1`, the cell count in assay [1] is 338 cells. Besides, the activation in assay [2] is -0.2% (inactive).
As for `CCCc1nnc2n1N=C(c1ccc(-c3cc(Cl)ccc3Cl)o1)CS2`, the cell count in assay [1] was 356 cells. Further, in assay [2], the activation is 142% (active).
In assay [1], `Cc1c(Cl)c(=O)oc2cc(OCC(=O)NCc3cccs3)ccc12` yielded a cell count of 357 cells. Moreover, in assay [2], the activation is 0% (inactive).
